# Paper PMC5540273 (PLoS ONE, 2017)
# Tested on: CAMK2D
# Settings: concentration: 1 μM, replicates: in singlicate; n = 1
# 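Further: KINOMEscan kinase panel screen.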
row,Compound,%Inh
1,CN1C(=O)C(Nc2ccc(Cl)c(C(=O)O)c2)=C(c2ccc(Cl)cc2)C1=O [SB-404290],0%
2,Cc1cccc(-c2nc(-c3ccc(S(C)(=O)=O)cc3)sc2-c2ccnc(NCCc3ccccc3)c2)c1,7%
3,COc1cccc(-c2cc(-c3c[nH]nc3-c3ccccn3)ccn2)c1 [GW680338],16%
4,Cl.NC(=O)c1cccc(Nc2nccc(Nc3ccc(Oc4cccc(Cl)c4)c(Cl)c3)n2)c1 [GW659008],5%
5,Cn1ccc2ncnc(Oc3ccc(NC(=O)Nc4ccccc4)cc3)c21,13%
6,Cc1ccc(C(=O)Nc2ccc(Nc3ccnc4cc(-c5ccccn5)ccc34)cc2O)cc1.Cl [GW440146],0%
7,Cc1c(O)cccc1Nc1ccnc2ccc(C(F)(F)F)cc12.Cl [GW466413],0%
8,CC(C)(C)c1ccc(C(=O)Nc2cn3cc(-c4cccnc4)ccc3n2)cc1,24%
9,CC1=C(C(=O)Nc2cc3cn[nH]c3cc2F)C(c2ccc(C(F)(F)F)cc2)CC(=O)N1 (centres unmarked) [GSK429286],0%
10,Cl.c1ccc(-c2n[nH]cc2-c2ccnc(-c3ccc(CN4CCOCC4)cc3)c2)nc1 [GW776245],11%
11,Cc1cccc(-c2cc(Nc3ccncc3)c3ccccc3n2)n1 [GSK223675],20%
12,Cc1cccc(-c2nc(Nc3ccncc3)c3ccccc3n2)n1 [GW855857],7%
13,COc1ccc2nc(-c3cccc(C)n3)nc(Nc3ccncc3)c2c1 [GSK204919],0%
14,COc1ccc(C2=C(Nc3cccc(C(=O)O)c3)C(=O)NC2=O)cc1 [SB-390765],16%
15,COc1ccc(Nc2nccc(-c3cccc(NC(=O)c4cc5cc(F)ccc5[nH]4)c3)n2)cc1 [GSK1229782],23%
16,CCCc1ccc(S(=O)(=O)NC2CCN(c3ccnc(Nc4ccc(F)cc4)n3)C2)cc1 (centres unmarked) [GSK1379715],0%
17,CC(=O)Nc1nc2cnc(Nc3cc(NC(=O)c4cccc(CCC#N)c4)ccc3C)nc2s1,0%

row,Compound,%Inh
1,Cc1ccc(NC(=O)Nc2cc(C(C)(C)C)nn2-c2ccccc2)cc1 [GSK1014915],0%
2,Cc1cccc(-c2nc(Nc3ccc4[nH]ncc4c3)c3ccccc3n2)n1 [GW857175],0%
3,Cc1cccc(-c2nc(C)cc(Nc3ccncc3)n2)n1 [GSK257997],94.2%
4,CS(=O)(=O)c1ccc(-c2nc3n(c2-c2ccncc2)CCC3)cc1 [SKF-105942],6%
5,O=C(Nc1ccc2c(c1)OCO2)NC1CCN(c2ccnc(Nc3ccc(F)cc3)n2)C1 (centres unmarked) [GSK1379724],15%
6,O=c1cc(N2CCOCC2)nc2n(Cc3cccc(Cl)c3Cl)ccn12 [GSK2286295],5%
7,COC(=O)c1c(-c2ccccc2)c2cc(OC)ccc2c(=O)n1Cc1ccccc1,13%
8,O=C(Nc1ccccc1)Nc1cccc(Oc2ccc3nccn3n2)c1,0%
9,Fc1cc(Cl)ccc1Nc1ccnc2cc(I)ccc12 [GW551191],1%
10,Cc1ccc(NC(=O)Nc2cccc(Cl)c2)cc1-c1ccc(C(=O)Nc2ccncc2)cc1 [GSK1398468],7%
11,O=C(O)COc1ncnc2cc(-c3ccc4[nH]ncc4c3)sc12,26%
12,Cn1ccc2ncnc(Oc3cccc(C(=O)Nc4ccccc4)c3)c21,20%
13,Cc1ccccc1-n1cnc2c(N)ncnc21 [SKF-97510],4%
14,COc1cc2ncnc(Nc3ccc4nc(-c5ccccc5)[nH]c4c3)c2cc1OC.Cl [GW282450],1%
15,Cl.O=C(Nc1cccc(-c2nn3ncccc3c2-c2ccnc(Nc3cccnc3)n2)c1)c1c(F)cccc1F [GSK312879],0%
16,NC(=O)c1nnc2ccccc2c1N,7%
17,CN(C)CCN(C)C(=O)c1cc(-c2ccncc2)c(-c2ccc(Cl)c(O)c2)o1.Cl.Cl [SB-710397],0%

# Tested on: CAMK2G
# Settings: concentration: 1 μM, replicates: in singlicate; n = 1
row,Compound,%Inh
1,CN1C(=O)C(Nc2ccc(Cl)c(C(=O)O)c2)=C(c2ccc(Cl)cc2)C1=O [SB-404290],18%
2,Cc1cccc(-c2nc(-c3ccc(S(C)(=O)=O)cc3)sc2-c2ccnc(NCCc3ccccc3)c2)c1,9%
3,COc1cccc(-c2cc(-c3c[nH]nc3-c3ccccn3)ccn2)c1 [GW680338],15%
4,Cl.NC(=O)c1cccc(Nc2nccc(Nc3ccc(Oc4cccc(Cl)c4)c(Cl)c3)n2)c1 [GW659008],16%
5,Cn1ccc2ncnc(Oc3ccc(NC(=O)Nc4ccccc4)cc3)c21,3%
6,Cc1ccc(C(=O)Nc2ccc(Nc3ccnc4cc(-c5ccccn5)ccc34)cc2O)cc1.Cl [GW440146],8%
7,Cc1c(O)cccc1Nc1ccnc2ccc(C(F)(F)F)cc12.Cl [GW466413],0%
8,CC(C)(C)c1ccc(C(=O)Nc2cn3cc(-c4cccnc4)ccc3n2)cc1,10%
9,CC1=C(C(=O)Nc2cc3cn[nH]c3cc2F)C(c2ccc(C(F)(F)F)cc2)CC(=O)N1 (centres unmarked) [GSK429286],24%
10,Cl.c1ccc(-c2n[nH]cc2-c2ccnc(-c3ccc(CN4CCOCC4)cc3)c2)nc1 [GW776245],13%
11,Cc1cccc(-c2cc(Nc3ccncc3)c3ccccc3n2)n1 [GSK223675],26%
12,Cc1cccc(-c2nc(Nc3ccncc3)c3ccccc3n2)n1 [GW855857],0%
13,COc1ccc2nc(-c3cccc(C)n3)nc(Nc3ccncc3)c2c1 [GSK204919],3%
14,COc1ccc(C2=C(Nc3cccc(C(=O)O)c3)C(=O)NC2=O)cc1 [SB-390765],26%
15,COc1ccc(Nc2nccc(-c3cccc(NC(=O)c4cc5cc(F)ccc5[nH]4)c3)n2)cc1 [GSK1229782],34%
16,CCCc1ccc(S(=O)(=O)NC2CCN(c3ccnc(Nc4ccc(F)cc4)n3)C2)cc1 (centres unmarked) [GSK1379715],0%
17,CC(=O)Nc1nc2cnc(Nc3cc(NC(=O)c4cccc(CCC#N)c4)ccc3C)nc2s1,0%

row,Compound,%Inh
1,Cc1ccc(NC(=O)Nc2cc(C(C)(C)C)nn2-c2ccccc2)cc1 [GSK1014915],14%
2,Cc1cccc(-c2nc(Nc3ccc4[nH]ncc4c3)c3ccccc3n2)n1 [GW857175],0%
3,Cc1cccc(-c2nc(C)cc(Nc3ccncc3)n2)n1 [GSK257997],12%
4,CS(=O)(=O)c1ccc(-c2nc3n(c2-c2ccncc2)CCC3)cc1 [SKF-105942],6%
5,O=C(Nc1ccc2c(c1)OCO2)NC1CCN(c2ccnc(Nc3ccc(F)cc3)n2)C1 (centres unmarked) [GSK1379724],13%
6,O=c1cc(N2CCOCC2)nc2n(Cc3cccc(Cl)c3Cl)ccn12 [GSK2286295],9%
7,COC(=O)c1c(-c2ccccc2)c2cc(OC)ccc2c(=O)n1Cc1ccccc1,18%
8,O=C(Nc1ccccc1)Nc1cccc(Oc2ccc3nccn3n2)c1,3%
9,Fc1cc(Cl)ccc1Nc1ccnc2cc(I)ccc12 [GW551191],14%
10,Cc1ccc(NC(=O)Nc2cccc(Cl)c2)cc1-c1ccc(C(=O)Nc2ccncc2)cc1 [GSK1398468],27%
11,O=C(O)COc1ncnc2cc(-c3ccc4[nH]ncc4c3)sc12,17%
12,Cn1ccc2ncnc(Oc3cccc(C(=O)Nc4ccccc4)c3)c21,19%
13,Cc1ccccc1-n1cnc2c(N)ncnc21 [SKF-97510],4%
14,COc1cc2ncnc(Nc3ccc4nc(-c5ccccc5)[nH]c4c3)c2cc1OC.Cl [GW282450],24%
15,Cl.O=C(Nc1cccc(-c2nn3ncccc3c2-c2ccnc(Nc3cccnc3)n2)c1)c1c(F)cccc1F [GSK312879],13%
16,NC(=O)c1nnc2ccccc2c1N,0%
17,CN(C)CCN(C)C(=O)c1cc(-c2ccncc2)c(-c2ccc(Cl)c(O)c2)o1.Cl.Cl [SB-710397],1%
